Test results as given in PubChem BioAssay (NCI).
About 79,000 compounds went through this panel and 15% of them were active in at least one assay; those are over-represented in the sample as a whole. Calls of active or inactive are those of the source. Cut-off read from the data, not from the text of the source: active = growth inhibition above about 70%; inactive = the rest.

How the values were obtained:
[1] = NCI Yeast Anticancer Drug Screen. Data for the rad50 strain (AID 155);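 note: 0% = growth of vehicle-only cultures of the same strain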; conditions: S. cerevisiae rad50 strain growth inhibition, active compounds read high
Method in brief: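 Readout: growth inhibition relative to vehicle-treated cultures. Compound exposure was carried out in a genetically defined yeast strain deficient in DNA damage repair.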

[2] = NCI Yeast Anticancer Drug Screen. Data for the mec2-1 strain (AID 157); conditions: S. cerevisiae mec2-1 strain, active compounds read high
Method in brief: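 Test agents were screened against the mec2-1 yeast strain, with defined DNA repair or cell cycle alteration. Growth was scored as inhibition against vehicle-only controls.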

[3] = NCI Yeast Anticancer Drug Screen. Data for the sgs1 mgt1 strain (AID 161);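 note: 0% = growth of cultures given vehicle only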; conditions: S. cerevisiae sgs1 mgt1 strain, active compounds read high
Method in brief: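 Mutant yeast exposed to compound; growth scored against vehicle-only wells.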

[4] = NCI Yeast Anticancer Drug Screen. Data for the cln2 rad14 strain (AID 165);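 note: 0% = growth equal to vehicle treated cultures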; conditions: S. cerevisiae cln2 rad14 strain, active compounds read high
Method in brief: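 Growth of compound-exposed yeast (cln2 rad14 genotype) measured and expressed as inhibition relative to vehicle.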

[5] = NCI Yeast Anticancer Drug Screen. Data for the bub3 strain (AID 167); conditions: S. cerevisiae bub3 mutant strain, active compounds read high
Method in brief: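 Readout: yeast growth inhibition, expressed relative to vehicle-only wells. The test organism is a mutant strain from a panel with lesions in DNA repair or checkpoint genes.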

[6] = NCI Yeast Anticancer Drug Screen. Data for the mlh1 rad18 strain (AID 175); conditions: S. cerevisiae mlh1 rad18 strain growth inhibition, active compounds read high
Method in brief: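 In this whole-cell yeast screen, a strain with altered DNA damage repair is challenged with compound, and its growth is measured against matched vehicle-treated controls.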

[7] = at 5.0 µM (retest, dose inferred, filed as 0.5)
[8] = at 50.0 µM (retest, dose inferred, filed as 5.0)

Measured: growth inhibition

CCCOC(=O)C(Br)C(Br)C(=O)OCCC (configuration not stated)
active: [1]; [8] 97% | [1]; at 50.0 µM 90.5% | [2]; [8] 98% | [2]; at 50.0 µM 93% | [3]; [8] 100% | [3]; at 50.0 µM 93.5% | [4]; [8] 101% | [4]; at 50.0 µM 91% | [5]; [8] 100% | [5]; at 50.0 µM 91.8% | [6]; [8] 98% | [6]; at 50.0 µM 90.5%
inactive: [1]; [7] 60% | [2]; [7] 57% | [3]; [7] 36% | [4]; [7] 59% | [5]; [7] 46% | [6]; [7] 44%

CC#CCCCCOC(=O)c1cc([N+](=O)[O-])cc([N+](=O)[O-])c1
active: [1]; [7] 97% | [1]; [8] 99% | [1]; at 50.0 µM 99.5% | [2]; [7] 99% | [2]; [8] 100% | [2]; at 50.0 µM 99.6% | [3]; [7] 98% | [3]; [8] 99% | [3]; at 50.0 µM 99.6% | [4]; [7] 90% | [4]; [8] 99% | [4]; at 50.0 µM 99.4% | [5]; [7] 98% | [5]; [8] 99% | [5]; at 50.0 µM 99.7% | [6]; [7] 98% | [6]; [8] 99% | [6]; at 50.0 µM 99.4%

[O-][n+]1c2ccccc2nc2cc(Cl)ccc21
active: [1]; at 50.0 µM 92.2% | [6]; at 50.0 µM 84.8%
inactive: [1]; [7] -114% | [1]; [8] 11% | [2]; [7] -35% | [2]; [8] -32% | [2]; at 50.0 µM 21.6% | [3]; [7] -53% | [3]; [8] 6% | [3]; at 50.0 µM 68.5% | [4]; [7] -64% | [4]; [8] -46% | [4]; at 50.0 µM 25.6% | [5]; [7] -47% | [5]; [8] -1% | [5]; at 50.0 µM 48.1% | [6]; [7] -105% | [6]; [8] -17%

O=c1ccc2c(COc3ccc(Cl)cc3Cl)c3ccc(O)cc3oc-2c1
inactive: [1]; [7] -4% | [1]; [8] 15% | [2]; [7] -3% | [2]; [8] -1% | [2]; at 50.0 µM 45.8% | [3]; [7] -2% | [3]; [8] 12% | [4]; [7] 9% | [4]; [8] 12% | [4]; at 50.0 µM 26.7% | [5]; [7] -4% | [5]; [8] 1% | [5]; at 50.0 µM 25.1% | [6]; [7] -6% | [6]; [8] 4% | [6]; at 50.0 µM 60.1%
active: [1]; at 50.0 µM 78.5% | [3]; at 50.0 µM 73.9%

CC(c1ccc2cccc(F)c2c1)c1ccccc1C(=O)O (configuration not stated)
active: [1]; [8] 99% | [1]; at 50.0 µM 99% | [2]; [8] 98% | [2]; at 50.0 µM 96% | [3]; [8] 96% | [3]; at 50.0 µM 98.2% | [4]; [8] 98% | [4]; at 50.0 µM 97.5% | [5]; [8] 97% | [5]; at 50.0 µM 93.9% | [6]; [8] 99% | [6]; at 50.0 µM 98.2%
inactive: [1]; [7] 3% | [2]; [7] 6% | [3]; [7] -1% | [4]; [7] 1% | [5]; [7] 0% | [6]; [7] 5%

CC(CC(=O)c1ccc2sc3ccccc3c2c1)C(=O)O (configuration not stated)
inactive: [1]; [7] 6% | [1]; [8] 35% | [1]; at 50.0 µM 58.4% | [2]; [7] -4% | [2]; [8] 47% | [2]; at 50.0 µM 33.6% | [3]; [7] 14% | [3]; [8] 62% | [3]; at 50.0 µM 49.2% | [4]; [7] -2% | [4]; [8] 24% | [4]; at 50.0 µM 60.4% | [5]; [7] -2% | [5]; [8] 21% | [5]; at 50.0 µM 27.3% | [6]; [7] 15% | [6]; [8] 59% | [6]; at 50.0 µM 56.8%

CN(C)C(=O)/C=C/c1c[nH]c(=O)[nH]c1=O
inactive: [1]; [7] -146% | [1]; [8] -149% | [1]; at 50.0 µM -5.65% | [2]; [7] -47% | [2]; [8] -49% | [2]; at 50.0 µM -2.3% | [3]; [7] -63% | [3]; [8] -68% | [3]; at 50.0 µM 1.05% | [4]; [7] -58% | [4]; [8] -64% | [4]; at 50.0 µM 19.1% | [5]; [7] -73% | [5]; [8] -78% | [5]; at 50.0 µM -3.35% | [6]; [7] -149% | [6]; [8] -119% | [6]; at 50.0 µM 2.75%

Oc1ccc2c(c1O)/C(=C/C=NCC1(O)OCC(O)C(O)C1O)C=N2 (configuration not stated)
active: [3]; at 50.0 µM 88.4% | [4]; at 50.0 µM 83.5% | [6]; at 50.0 µM 77%
inactive: [1]; [7] 2% | [1]; [8] -7% | [1]; at 50.0 µM 67.3% | [2]; [7] 5% | [2]; [8] -7% | [2]; at 50.0 µM 67.4% | [3]; [7] 4% | [3]; [8] 1% | [4]; [7] 0% | [4]; [8] -9% | [5]; [7] 2% | [5]; [8] -3% | [5]; at 50.0 µM 48.3% | [6]; [7] 2% | [6]; [8] -2%

O=[N+]([O-])c1ccc(N2N=NC(CN3CCOCC3)C2N2CCOCC2)cc1 (configuration not stated)
inactive: [1]; [7] 5% | [1]; [8] 42% | [2]; [7] 0% | [2]; [8] 23% | [2]; at 50.0 µM 47.3% | [3]; [7] 1% | [3]; [8] 56% | [3]; at 50.0 µM 47.5% | [4]; [7] 0% | [4]; [8] 28% | [4]; at 50.0 µM 24.5% | [5]; [7] 2% | [5]; [8] 32% | [5]; at 50.0 µM 7.85% | [6]; [7] 3% | [6]; [8] 47% | [6]; at 50.0 µM 60.1%
active: [1]; at 50.0 µM 77.5%
